Laboratory results from the supplement of paper PMC9694430.

Legend:
Assay in all cases: thermal shift delta Tm vs DMSO control; higher = stronger stabilization (binding)
Settings in all cases: 12.5 µM; protein concentration 2 µM
LOC_OS01G57100-cb003 = test system: LOC_OS01G57100-cb003
In short: (§1)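 The melting temperature shift given here is a triplicate mean, measured against protein that received only DMSO. Melting temperatures came from Boltzmann fits of differential scanning fluorimetry data on E. coli-expressed, purified rice kinase domain constructs. Each 19.5 μl well contained 2 μM kinase, 100 mM potassium phosphate pH 7.5, 150 mM NaCl, 10% glycerol, 5 × SYPRO Orange and compound in DMSO. Plates were scanned from 25°C to 95°C at 0.05°C/s.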

LOC_OS01G60330-cb001 = test system: LOC_OS01G60330-cb001
In short: as §1

LOC_OS01G60700-cb002 = test system: LOC_OS01G60700-cb002
In short: as §1

LOC_OS01G63280-cb003 = test system: LOC_OS01G63280-cb003
In short: as §1

LOC_OS01G67340-cb003 = test system: LOC_OS01G67340-cb003
In short: as §1

LOC_OS01G70970-cb002 = test system: LOC_OS01G70970-cb002
In short: as §1

LOC_OS02G07810-cb001 = test system: LOC_OS02G07810-cb001
In short: as §1

LOC_OS02G08530-cb003 = test system: LOC_OS02G08530-cb003
In short: as §1

LOC_OS02G14120-cb001 = test system: LOC_OS02G14120-cb001
In short: as §1

LOC_OS02G17970-cb001 = test system: LOC_OS02G17970-cb001
In short: as §1

LOC_OS02G45750-cb003 = test system: LOC_OS02G45750-cb003
In short: as §1

LOC_OS02G54510-cb004 = test system: LOC_OS02G54510-cb004
In short: as §1

LOC_OS03G04050-cb001 = test system: LOC_OS03G04050-cb001
In short: as §1

LOC_OS03G12390-cb001 = test system: LOC_OS03G12390-cb001
In short: as §1

LOC_OS03G27990-cb004 = test system: LOC_OS03G27990-cb004
In short: as §1

LOC_OS03G50450-cb001 = test system: LOC_OS03G50450-cb001
In short: as §1

LOC_OS03G50810-cb003 = test system: LOC_OS03G50810-cb003
In short: as §1

LOC_OS04G35114-cb001 = test system: LOC_OS04G35114-cb001
In short: as §1

LOC_OS04G38480-cb003 = test system: T1, LOC_OS04G38480-cb003
T1 sequence (whole entry): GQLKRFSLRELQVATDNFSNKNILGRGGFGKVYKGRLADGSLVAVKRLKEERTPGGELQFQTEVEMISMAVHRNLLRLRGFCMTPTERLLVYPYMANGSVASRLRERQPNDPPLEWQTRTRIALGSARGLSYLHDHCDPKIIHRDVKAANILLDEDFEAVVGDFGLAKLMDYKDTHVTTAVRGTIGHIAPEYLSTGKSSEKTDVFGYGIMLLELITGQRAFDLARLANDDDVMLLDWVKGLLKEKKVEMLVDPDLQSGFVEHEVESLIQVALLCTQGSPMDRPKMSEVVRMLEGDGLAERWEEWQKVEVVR
In short: as §1

LOC_OS04G41100-cb001 = test system: T2, LOC_OS04G41100-cb001
T2 sequence (whole entry): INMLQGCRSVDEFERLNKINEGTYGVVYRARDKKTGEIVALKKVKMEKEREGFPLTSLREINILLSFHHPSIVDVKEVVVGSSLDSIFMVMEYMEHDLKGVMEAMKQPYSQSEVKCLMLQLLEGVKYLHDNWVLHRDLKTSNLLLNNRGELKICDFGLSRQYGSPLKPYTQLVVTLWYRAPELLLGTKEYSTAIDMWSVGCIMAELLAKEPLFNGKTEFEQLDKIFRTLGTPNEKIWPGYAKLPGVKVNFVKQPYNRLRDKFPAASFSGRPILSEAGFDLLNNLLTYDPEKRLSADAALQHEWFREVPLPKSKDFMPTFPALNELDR
In short: as §1

Row | SMILES | thermal shift delta Tm (LOC_OS01G57100-cb003) | thermal shift delta Tm (LOC_OS01G60330-cb001) | thermal shift delta Tm (LOC_OS01G60700-cb002) | thermal shift delta Tm (LOC_OS01G63280-cb003) | thermal shift delta Tm (LOC_OS01G67340-cb003) | thermal shift delta Tm (LOC_OS01G70970-cb002) | thermal shift delta Tm (LOC_OS02G07810-cb001) | thermal shift delta Tm (LOC_OS02G08530-cb003) | thermal shift delta Tm (LOC_OS02G14120-cb001) | thermal shift delta Tm (LOC_OS02G17970-cb001) | thermal shift delta Tm (LOC_OS02G45750-cb003) | thermal shift delta Tm (LOC_OS02G54510-cb004) | thermal shift delta Tm (LOC_OS03G04050-cb001) | thermal shift delta Tm (LOC_OS03G12390-cb001) | thermal shift delta Tm (LOC_OS03G27990-cb004) | thermal shift delta Tm (LOC_OS03G50450-cb001) | thermal shift delta Tm (LOC_OS03G50810-cb003) | thermal shift delta Tm (LOC_OS04G35114-cb001) | thermal shift delta Tm (LOC_OS04G38480-cb003) | thermal shift delta Tm (LOC_OS04G41100-cb001)
1 | CCNC(=O)C#Cc1ccc2c(C(=Nc3ccc(CN(C)C)cc3)c3ccccc3)c(O)[nH]c2c1 | -0.26 °C | 0.78 °C | 0.32 °C | 0.72 °C | 1.01 °C | 13.4 °C | 0.15 °C | 2.16 °C | 0.91 °C | 0.63 °C | 7.14 °C | 2.44 °C | -0.2 °C | 1.25 °C | 0.99 °C | 0.07 °C | 4.57 °C | 9.15 °C | 1.25 °C | 4.14 °C
2 | O=c1ccc2ccc(O)c(O)c2o1 [Daphnetin] | 4.5 °C | 1.15 °C | 1.06 °C | 0.68 °C | 0.06 °C | 0.05 °C | 1.27 °C | 1.2 °C | 0.72 °C | 1.06 °C | 1.1 °C | 0.54 °C | 0.75 °C | -0.23 °C | 0.69 °C | 1.08 °C | 0.83 °C | 0.8 °C | 1.96 °C | 0.36 °C
3 | COc1cc2ncnc(Oc3cccc(NC(=O)Nc4cc(C(C)(C)C(F)(F)F)on4)c3)c2cc1OC | 1.91 °C | 0.64 °C | 0.86 °C | 1.66 °C | 0.78 °C | 0.38 °C | 0.77 °C | 1.04 °C | 1.43 °C | 0.45 °C | 0.81 °C | 1.05 °C | 0.36 °C | 0.21 °C | 0.47 °C | 0.59 °C | 0.19 °C | 0.57 °C | 0.16 °C | 0.2 °C
4 | O=C(NOCC1CC1)c1ccc(F)c(F)c1Nc1ccc(I)cc1Cl | 2.41 °C | 2.82 °C | 2.16 °C | 0.93 °C | 0.18 °C | 1.09 °C | 1.23 °C | 1.11 °C | 1.97 °C | 1.54 °C | 0.27 °C | -0.05 °C | 1.06 °C | 0.75 °C | 0.28 °C | 0.46 °C | 0.83 °C | 0.12 °C | 1.28 °C | 0.9 °C
5 | COc1ccc(-c2ccc3c(N4CCOCC4)nc(N4C[C@@H](C)O[C@@H](C)C4)nc3n2)cc1CO | 0.55 °C | 0.67 °C | 0.28 °C | -0.12 °C | -0.53 °C | -0.02 °C | 0.61 °C | 0.4 °C | -0.18 °C | 0.46 °C | 0.16 °C | -0.13 °C | -0.03 °C | 0.03 °C | 0.02 °C | -0.08 °C | -0.07 °C | 0.21 °C | 0.34 °C | 0.27 °C
6 | Cc1cc(Nc2cc(N3CCN(C)CC3)nc(Sc3ccc(NC(=O)C4CC4)cc3)n2)n[nH]1 [Tozasertib (VX-680, MK-0457)] | 1.29 °C | 3.67 °C | 1.21 °C | 0.58 °C | 1.87 °C | 2.62 °C | 0.91 °C | 2.4 °C | 7.67 °C | 0.93 °C | 6.99 °C | 1.33 °C | 0.64 °C | 1.35 °C | 0.54 °C | 3.08 °C | 4.7 °C | 8.53 °C | 2.62 °C | 2.03 °C
7 | COc1cc(Nc2ncc(F)c(Nc3ccc4c(n3)NC(=O)C(C)(C)O4)n2)cc(OC)c1OC [R406 (free base)] | 5.12 °C | 8.58 °C | 0.44 °C | 0.7 °C | 1 °C | 3.16 °C | 2.03 °C | 4.18 °C | 13 °C | 0.86 °C | 4.87 °C | 3.74 °C | 0.5 °C | 7.52 °C | 1.81 °C | 8.85 °C | 4.46 °C | 2.9 °C | 4.51 °C | 1.22 °C
8 | CC1(C)CNc2cc(NC(=O)c3cccnc3NCc3ccncc3)ccc21 [Motesanib Diphosphate (AMG-706)] | 1.3 °C | 1.28 °C | 1.09 °C | 8.62 °C | -0.45 °C | 0.75 °C | 0.59 °C | 0.61 °C | -0.17 °C | 0.6 °C | -0.06 °C | 1.49 °C | 0.4 °C | -0.39 °C | 0.2 °C | -0.1 °C | 0.3 °C | 0.51 °C | 0.65 °C | 0.6 °C
9 | CC(C)NC[C@@H](C(=O)N1CCN(c2ncnc3c2[C@H](C)C[C@H]3O)CC1)c1ccc(Cl)cc1 [Ipatasertib (GDC-0068)] | 0.44 °C | 0.84 °C | 1.12 °C | 0.25 °C | 0.25 °C | 0.4 °C | 0.82 °C | 0.31 °C | -0.01 °C | 0.06 °C | 0.72 °C | 0.15 °C | 0.65 °C | -0.37 °C | 0.47 °C | 1.15 °C | 0.45 °C | 0.7 °C | 1.01 °C | 0.07 °C
10 | CC1Oc2cc(cnc2N)-c2c(nn(C)c2C#N)CN(C)C(=O)c2ccc(F)cc21 (stereo not given) | 3.37 °C | 0.4 °C | 0.4 °C | 0.16 °C | 0.4 °C | 0.35 °C | -0.27 °C | 2.75 °C | 6.77 °C | 0.31 °C | 1.05 °C | 0.8 °C | 0.3 °C | 6.42 °C | 0.12 °C | -0.13 °C | 0.66 °C | 0.69 °C | 2.3 °C | 0.38 °C
11 | COc1ccc2c(Oc3ccc(NC(=O)c4c(C)n(CC(C)(C)O)n(-c5ccccc5)c4=O)nc3)ccnc2c1 | 1.79 °C | 0.76 °C | 0.86 °C | 1.14 °C | 0.79 °C | 0.65 °C | 1.3 °C | 0.98 °C | 5.4 °C | 0.76 °C | 1.4 °C | 0.7 °C | 0.2 °C | 0.21 °C | 0.18 °C | 0.38 °C | 0.39 °C | 0.36 °C | 1.95 °C | 0.3 °C
